The panel holds about 79,000 compounds, 15% with a hit somewhere; the sample as a whole holds those more often. Values without a mark were called inactive. Calls of active or inactive are those of the source. No stated cut-off is given here; in the data, active means growth inhibition above about 70%; inactive means the rest.
Test: NCI Yeast Anticancer Drug Screen. Data for the rad14 strain (AID 159);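 further: 0% = growth of vehicle-treated control cultures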
Settings: S. cerevisiae rad14 strain growth inhibition, active compounds read high
Procedure: Growth inhibition of yeast strains with defined genetic alterations is measured as a screen for potential anti-cancer activity. Selected strains with alterations in DNA damage repair or cell cycle control were exposed to compounds and growth inhibition was measured relative to vehicle treated controls. The strain used in this assay is rad14

SMILES	growth inhibition (at 1.2 µM) [%]	growth inhibition (at 3.7 µM) [%]	growth inhibition (at 11.0 µM) [%]	growth inhibition (at 33.0 µM)	growth inhibition (at 100.0 µM)
Oc1ccc(NCn2c(=S)sc3ccccc32)cc1	-11	-8	-6	62%	98% (active)
CN(C)c1nc2sc3c(c2c(=O)o1)CCCC3	1	-3	3	27%	45%
CCC(C)COC(=O)c1ccc(N=Cc2ccc(C=Nc3ccc(C(=O)OCC(C)CC)cc3)cc2)cc1 (stereo not given)	-1	1	4	2%	11%
Cc1ccc(Cl)c2[nH]c(-c3ccccc3)cc(=O)c12	-2	-6	-2	-12%	1%
CCC#CCCCOC(=O)c1cc([N+](=O)[O-])cc([N+](=O)[O-])c1	-5	-6	1	79% (active)	99% (active)
COc1ccc(N=C2C(=O)Nc3ccc(Br)cc32)cc1	-22	-25	-26	-28%	-30%
C/C(=N/NC(=S)N1CCCCCC1)c1cccc(/C(C)=N\NC(=S)N2CCCCCC2)n1	6	14	40	71% (active)	76% (active)
CCN(CC)CCNc1ccc([N+](=O)[O-])c2nc3ccc(OC)cc3c(N)c12	-34	-29	-19	28%	88% (active)
